In the library only some 2.6% were active in any assay of this set; here they are far more common.
PABP1 MLLE inh: inhibitors of PABP1 MLLE–PAM2 peptide binding, primary screen, biochemical, fluorescence polarization, FITC-PAM2, GST-MLLE | Polyadenylate-binding protein 1 (Homo sapiens), P11940 | inhibition, % at 20 µM | hit rate 0.36% among 360,000 | AID 588489, 2011; in the data active means inhibition above about 35%, passing the limit was not always enough;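 further: plate controls were DMSO wells with GST-MLLE for no effect and wells lacking GST-MLLE protein for full effect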
ABCB6 inh 2: ABCB6 transporter inhibitors, primary screen, K562-ABCB6 cells, flow cytometry, MLPCN library; hit rate 0.19% among 360,000; ATP-binding cassette sub-family B member 6 (Homo sapiens), Q9NP58; fluorescence ratio to DMSO, % at 10 µM; K562-ABCB6 porphyrin accumulation, 1 h; stronger effect = lower value;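 active means fluorescence ratio to DMSO below 75%, the collection mean minus 3 SD; inconclusive means too few cells collected in the well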;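 further: signal is porphyrin accumulated inside mitochondria; 100% equals median channel fluorescence of DMSO control wells; lower ratio means ABCB6 inhibition with less porphyrin fluorescence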
Target sequence (Q9NP58 whole entry, looked up): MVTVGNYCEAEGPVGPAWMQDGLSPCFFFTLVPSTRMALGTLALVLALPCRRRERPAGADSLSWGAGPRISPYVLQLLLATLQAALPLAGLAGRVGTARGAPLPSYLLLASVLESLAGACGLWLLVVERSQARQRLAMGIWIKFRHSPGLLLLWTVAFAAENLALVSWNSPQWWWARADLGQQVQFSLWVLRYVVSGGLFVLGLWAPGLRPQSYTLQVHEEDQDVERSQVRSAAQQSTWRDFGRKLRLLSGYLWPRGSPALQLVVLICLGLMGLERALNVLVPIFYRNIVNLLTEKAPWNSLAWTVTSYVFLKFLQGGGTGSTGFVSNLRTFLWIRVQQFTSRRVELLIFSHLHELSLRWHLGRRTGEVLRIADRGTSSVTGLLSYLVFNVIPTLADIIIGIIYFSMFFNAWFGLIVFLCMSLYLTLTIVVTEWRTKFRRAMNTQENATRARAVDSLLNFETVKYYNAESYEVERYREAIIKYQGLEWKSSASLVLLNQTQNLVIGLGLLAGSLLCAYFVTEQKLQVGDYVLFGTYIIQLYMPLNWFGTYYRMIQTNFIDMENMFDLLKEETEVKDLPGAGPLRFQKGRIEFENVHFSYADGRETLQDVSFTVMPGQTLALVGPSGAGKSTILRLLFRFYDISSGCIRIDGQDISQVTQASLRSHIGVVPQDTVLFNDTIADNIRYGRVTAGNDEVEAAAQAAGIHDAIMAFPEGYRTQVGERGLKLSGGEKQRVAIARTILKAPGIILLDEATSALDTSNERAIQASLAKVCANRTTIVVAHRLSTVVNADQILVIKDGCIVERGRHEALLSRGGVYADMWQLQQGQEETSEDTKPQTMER
PHOSPHO1 inh: PubChem AID 1565 | recombinant PHOSPHO1, absorbance phosphatase assay | hit rate 1.1% among 290,000 | Phosphoethanolamine/phosphocholine phosphatase (Homo sapiens), Q8TCT1 | inhibition, % at 13.3 µM; in the data active means inhibition above about 60%
AI-2 QS mod: Vibrio harveyi AI-2 quorum sensing modulators, primary screen, JMH597 strain, luminescence/OD600 ratio; AID 2094, 2009; Vibrio harveyi JMH597 AI-2 luminescence/OD600 ratio, 9 h; stronger effect = lower value; strain lacks LuxN and CqsS sensors; 0 = neutral-control median; activity change, % at 7.5 µM; hit rate 0.4% among 300,000; in the data active means activity change below about -75%, passing the limit was not always enough; inconclusive means no clear call, values can overlap the other calls;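 further: luminescence divided by OD600 gain over 9 h not by final OD600 alone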
PABP FP inh: PABP poly(A) RNA binding inhibitors, primary screen, biochemical, fluorescence polarization, uHTS; calls only at 35 µM; hit rate 1% among 290,000;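 further: calls also rest on retests at 20 µM and on dose response follow-up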
eIF4H inh: human eIF4H binding inhibitors, primary screen, translation initiation inhibitor project, biochemical, uHTS, fluorescence polarization | Eukaryotic translation initiation factor 4H (Homo sapiens), Q15056 | eIF4H fluorescence polarization binding assay | inhibition, % at 35 µM | hit rate 0.94% among 290,000 | AID 2012, 2009;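 further: calls also rest on retests at 20 µM and on dose response follow-up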
Starred values were filed as active, the others as inactive; i = inactive; ? = inconclusive; . = not tested or not shown; + = active, no number. Unless noted, how the calls were made is not given here.

SMILES	PABP1 MLLE inh	ABCB6 inh 2	PHOSPHO1 inh	AI-2 QS mod	PABP FP inh	eIF4H inh
O=C1N=c2ccccc2=C1c1sc(Nc2cccc(O)c2)nc1O	-17	98	25	-2	+	59*
CCOC(=O)c1c(-c2ccc(C)o2)csc1NC(=O)COC(=O)c1cccs1	18	89	-10	11	i	9
C[n+]1ccc(/C=C/c2cccs2)cc1	-101	96	74*	6	i	2
FC(F)(F)c1ccc(-c2n[nH]c(=S)o2)nc1	-135	95	-10	58	i	-2
COCCNC(=O)c1cc(-c2ccc3c(c2)OCO3)on1	1	109	69*	16	i	-6
COc1ccccc1/C=C/C=N/n1c(-c2cc(C)[nH]n2)n[nH]c1=S	11	97	62*	-3	i	-1
CC(C)c1ccc(NC(=O)COc2ccccc2)cc1	4	100	-21	-20	i	0
CCc1cc(C(=O)c2ccccc2OC)c(N)s1	37*	100	-3	14	i	-5
Cc1cc(C)c2c(c1)-c1c(ssc1=S)C(C)(C)N2C(=O)CSc1nncn1C	13	100	62*	8	i	-7
CC(=O)c1ccc(NC(=O)C2CCCNC2=O)cc1 (stereo not given)	40*	100	4	-42	i	-1
COc1ccc(CC(N)c2csc(NC(=O)c3cc(C(C)(C)C)oc3C)n2)cc1 (stereo not given)	-2	101	.	.	.	.
O=C1/C(=C/c2ccco2)SC(=S)N1CC1CCCO1 (stereo not given)	5	106	4	8	i	74*
Cn1cccc1/C=C1\CCC/C(=C\c2cccn2C)C1=O	i	119	28	-1	+	52*
COC(=O)[C@@]1(Sc2ccc(C)cc2)CC(=O)N(C(=O)/C=C/c2ccccc2)[C@@H]1c1ccccc1	.	97	.	.	.	.
CC(C)n1c(=O)c2ccccc2n1CC(=O)N1CCOCC1	.	132	.	.	.	.
S=c1[nH]nc(-c2ccncc2)n1/N=C/C=C/c1ccccc1	-25	98	93*	17	i	-1
CCOC(=O)C(NC(=O)c1ccccc1)=C1CCCCC1	3	113	18	13	i	-12
Cn1c(-c2ccc(C(C)(C)C)cc2)n[nH]c1=S	-14	95	69*	14	i	-10
COc1ccc(NS(=O)(=O)c2ccc3c(c2)[C@H]2C=CC[C@H]2[C@@H](c2ccc(C(=O)O)cc2)N3)cc1	-45	99	14	4	+	97*
CC(C)CC(N)c1csc(Nc2cc(Oc3ccccc3)ncn2)n1 (stereo not given)	12	93	.	.	.	.
CC(=O)Nc1ccc(C(=O)CSc2ncn(-c3ccccc3)n2)cc1	41*	98	-3	18	i	-6
Clc1cccc(-c2nn3c(-c4ccncc4)nnc3s2)c1	.	.	10	.	i	-15
CC(C)N1CCc2c(sc(NC(=O)c3ccc(S(=O)(=O)N4CCOCC4)cc3)c2C#N)C1	-58	110	34	-7	+	78*
O=C(CCc1ccccc1)N1CCN(C(=O)CCc2ccccc2)CC1	11	95	.	.	.	.
CC(C)(C)n1nnnc1CN(Cc1ccco1)Cc1cc2cc3c(cc2[nH]c1=O)OCO3	32	98	35	21	i	49
SMILES	PABP1 MLLE inh	ABCB6 inh 2	PHOSPHO1 inh	AI-2 QS mod	PABP FP inh	eIF4H inh
CC1=C(C(=O)N2CCCCCC2)CC(CC(=O)NCCc2ccccn2)C(=O)N1Cc1ccc(F)cc1 (stereo not given)	.	97	.	.	.	.
Nc1[nH]c(C(=O)c2ccccc2)c(-c2cccnc2)c1C(=O)NC1CCCCC1	.	95	.	.	.	.
CN(C(=O)c1ccc2c(c1)CCN2S(C)(=O)=O)c1ccccc1	11	104	-5	4	i	-12
CC(=O)NC(c1ccccc1)c1nc(-c2ccccc2)cs1 (stereo not given)	6	100	.	.	.	.
CC1(Cc2ccc3c(c2)OCO3)C(=O)Nc2c(Cl)ccc(Cl)c21 (stereo not given)	-4	93	.	.	.	.
Cc1ccccc1C1C(C#N)=C2N=C(N)c3c(sc4c3CCCCC4)N2C2=C1C(=O)CCC2 (stereo not given)	22	135	-63	48	+	78*
CCOC(=O)c1sc(NC(=S)NC(=O)c2ccco2)nc1C	41*	90	6	14	i	4
CCOC(=O)c1cn(CC)c2ccc(Br)cc2c1=O	-81	93	78*	26	i	-11
CNC(=S)N/N=C/c1ccc(-c2ccc(C(=O)O)cc2)o1	9	99	49	28	+	54*
COc1ccccc1CN1CC(C(=O)N(C)CCc2nc3ccc(F)cc3[nH]2)CCC1=O (stereo not given)	1	99	64*	11	.	.
Cc1ccc(/C(C#N)=C\c2ccc(N3CCOCC3)o2)cc1	-110	133	62*	20	i	23
O=C(CCNC(=O)C1CCN(S(=O)(=O)c2ccc(F)cc2)CC1)NCCc1ccc(Cl)cc1	-11	92	64*	9	i	-7
O=c1[nH][nH]c2c1[C@@H](c1ccc(F)cc1)O[C@H](CCOCc1ccccc1)C2	.	96	.	.	.	.
COc1ccc(N2C(=O)CC(Cc3ccccc3)C2=O)cc1 (stereo not given)	-1	102	-8	6	i	-10
O=C(Nc1ccccc1)Nc1sccc1-c1nc2ccccc2s1	-70	106	-7	32	i	28
C/C(N)=C(/C#N)C(=O)CSc1nnc(Nc2cccc(C)c2C)s1	-11	89	39	16	i	-3
O=C(N/N=C/c1ccccn1)c1sc2ccccc2c1Cl	3	101	-1	?	i	15
CC(C)CNS(=O)(=O)c1ccc(S(=O)(=O)N2CCC3(CC2)OCCO3)cc1	6	97	-2	17	+	?
CCOC(=O)[C@]12CCCC=C1N(Cc1ccc(Cl)cc1Cl)C(=O)[C@H](CC(=O)NCc1ccc(OC)c(OC)c1)C2	.	100	.	.	.	.
COc1cccc(C(C)(O)c2nc(-c3cccs3)cs2)c1 (stereo not given)	-14	97	.	.	.	.

Bioassay records from PubChem BioAssay.
